Values joined by “and” are separate entries in the source; they are usually repeats but may differ in a detail not shown here. Equal values may be shown once. The whole screen tested about 5,500 compounds, of which about 2,000 (36%) were called active. Another 18% or so got no clear call; they are omitted. Cut-off read from the data, not from the text of the source: active = normalized growth mostly below about 0.91 (no sharp cut-off); inconclusive = no clear call, values can overlap the other calls; inactive = mostly above about 0.92. This is one part of the list.
Assay: chemical genetic growth profiling, strain panel (AID 1159580);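 note: tested at 20 µM; growth read once vehicle control cultures reached saturation at 30 °C; 1 = growth at the plate median or of vehicle wells; lower values mean less growth of the strain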
Conditions: S. cerevisiae deletion strains, growth OD

Measured: normalized growth

CC(=O)OC1CCC2(C)C3CC(=O)C4(C)C(CC5OC6(CCC(C)CO6)[C@@H](C)C54)C3CC[C@H]2C1 (stereo not given in full)
inactive: locus YAL013W, strain DEP1, hits give low values 0.982 | locus YAL021C, strain ccr4, hits give low values 0.987 | locus YAL026C, strain drs2, hits give low values 0.991 | locus YAL030W, strain snc1, hits give low values 0.981 | locus YBL061C, strain skt5, hits give low values 0.982 | locus YBR009C, strain hhf1, hits give low values 0.991 | locus YBR021W, strain FUR4, hits give low values 1.07 | locus YBR023C, strain chs3, hits give low values 0.994 | locus YBR171W, strain sec66, hits give low values 0.984 | locus YBR229C, strain ROT2, hits give low values 0.99 | locus YBR231C, strain swc5, hits give low values 1.01 | locus YBR279W, strain paf1, hits give low values 0.987 | locus YCL011C, strain gbp2, hits give low values 0.979 | locus YCL016C, strain dcc1, hits give low values 0.98 | locus YCL029C, strain bik1, hits give low values 0.963 | locus YCL069W, strain vba3, hits give low values 1.01 | locus YCR088W, strain abp1, hits give low values 0.994 | locus YDL005C, strain med2, hits give low values 0.975 | locus YDL035C, strain GPR1, hits give low values 1.01 | locus YDL040C, strain nat1, hits give low values 0.99 | locus YDL074C, strain BRE1, hits give low values 0.983 | locus YDL101C, strain DUN1, hits give low values 0.992 | locus YDL185W, strain tfp1, hits give low values 0.952 | locus YDL192W, strain arf1, hits give low values 0.986 | locus YDR001C, strain nth1, hits give low values 0.988 | locus YDR069C, strain doa4, hits give low values 0.968 | locus YDR101C, strain arx1, hits give low values 1 | locus YDR137W, strain rgp1, hits give low values 0.973 | locus YDR159W, strain sac3, hits give low values 1.03 | locus YDR162C, strain NBP2, hits give low values 0.972 | locus YDR195W, strain ref2 0.942 | locus YDR297W, strain sur2, hits give low values 0.978 | locus YDR318W, strain mcm21, hits give low values 0.996 | locus YDR334W, strain swr1, hits give low values 0.985 | locus YDR335W, strain msn5, hits give low values 0.978 | locus YDR388W, hits give low values 0.978 | locus YDR392W, strain spt3, hits give low values 1.01 | locus YDR502C, strain sam2, hits give low values 0.971 | locus YEL003W, strain gim4, hits give low values 0.986 | locus YEL037C, strain rad23, hits give low values 0.998 | locus YEL061C, strain CIN8 (second series), hits give low values 0.999 | locus YER015W, strain faa2, hits give low values 0.988 | locus YER016W, strain bim1, hits give low values 0.96 | locus YER110C, hits give low values 0.97 | locus YER111C, strain swi4, hits give low values 0.995 | locus YER155C, strain BEM2 (second series), hits give low values 0.999 | locus YER155C, strain BEM2, hits give low values 1.01 | locus YER167W, strain BCK2, hits give low values 1.01 | locus YFR010W, strain ubp6, hits give low values 1 | locus YGL078C, strain dbp3, hits give low values 0.988 | locus YGL086W, strain mad1, hits give low values 0.993 | locus YGL167C, strain pmr1, hits give low values 0.99 | locus YGL173C, strain kem1, hits give low values 1.01 | locus YGL227W, strain vid30, hits give low values 0.974 | locus YGL240W, strain doc1, hits give low values 0.98 | locus YGL248W, strain PDE1, hits give low values 0.991 | locus YGL253W, strain hxk2, hits give low values 0.976 | locus YGR078C, strain PAC10, hits give low values 0.986 | locus YGR135W, strain pre9, hits give low values 0.977 | locus YGR252W, strain gcn5, hits give low values 0.986 | locus YHR013C, strain ard1, hits give low values 0.957 | locus YHR027C, strain rpn1, hits give low values 0.982 | locus YHR030C, strain SLT2, hits give low values 0.977 | locus YHR079C, strain IRE1 (second series), hits give low values 0.987 | locus YHR079C, strain IRE1, hits give low values 1.01 | locus YHR094C, strain hxt1, hits give low values 0.975 | locus YHR129C, strain ARP1, hits give low values 0.982 | locus YHR142W, strain chs7, hits give low values 0.955 | locus YHR200W, strain rpn10, hits give low values 0.993 | locus YIL066C, strain RNR3, hits give low values 0.988 | locus YIL073C, strain SPO22, hits give low values 0.931 | locus YIL125W, strain kgd1, hits give low values 0.974 | locus YIR030C, strain dcg1, hits give low values 0.988 | locus YJL092W, strain hpr5, hits give low values 0.985 | locus YJL095W, strain BCK1 (second series), hits give low values 0.981 | locus YJL095W, strain BCK1, hits give low values 0.962 and 1 | locus YJL115W, strain asf1, hits give low values 0.958 | locus YJL129C, strain trk1, hits give low values 0.969 | locus YJL134W, strain LCB3, hits give low values 0.99 | locus YJL154C, strain vps35, hits give low values 0.986 | locus YJL164C, strain tpk1, hits give low values 0.993 | locus YJL166W, strain qcr8, hits give low values 0.965 | locus YJL168C, strain set2, hits give low values 0.983 | locus YJL187C, strain SWE1 (second series), hits give low values 0.977 | locus YJR066W, strain TOR1, hits give low values 0.934 | locus YJR075W, strain HOC1, hits give low values 0.988 | locus YKL009W, strain mrt4, hits give low values 0.983 | locus YKL068W, hits give low values 0.981 | locus YKL085W, strain MDH1 (second series), hits give low values 0.988 | locus YKL085W, strain MDH1, hits give low values 0.988 | locus YKL160W, strain elf1, hits give low values 0.964 | locus YKR001C, strain vps1, hits give low values 0.992 | locus YKR026C, strain gcn3, hits give low values 1 | locus YKR091W, strain srl3, hits give low values 0.964 | locus YLL001W, strain dnm1, hits give low values 1.01 | locus YLL026W, hits give low values 0.977 | locus YLL041C, strain sdh2, hits give low values 0.992 | locus YLR027C, strain aat2, hits give low values 0.965 | locus YLR039C, strain RIC1, hits give low values 0.994 | locus YLR058C, strain SHM2, hits give low values 0.982 | locus YLR102C, strain apc9, hits give low values 0.972 | locus YLR113W, strain HOG1, hits give low values 0.976 | locus YLR221C, strain rsa3, hits give low values 1.01 | locus YLR258W, strain gsy2, hits give low values 0.961 | locus YLR262C, strain YPT6 (second series), hits give low values 0.974 | locus YLR268W, strain sec22, hits give low values 0.984 | locus YLR320W, strain mms22, hits give low values 1.03 | locus YLR342W, strain FKS1 (second series), hits give low values 1.03 | locus YLR342W, strain FKS1, hits give low values 0.975 | locus YLR357W, strain rsc2, hits give low values 0.964 | locus YLR370C, strain arc18, hits give low values 0.973 | locus YLR371W, strain rom2, hits give low values 0.992 | locus YLR384C, strain iki3, hits give low values 0.983 | locus YLR418C, strain cdc73, hits give low values 1.02 | locus YML016C, strain PPZ1, hits give low values 1.01 | locus YML032C, strain rad52, hits give low values 0.996 | locus YML120C, strain ndi1, hits give low values 0.989 | locus YML124C, strain tub3, hits give low values 0.982 | locus YMR058W, strain fet3, hits give low values 0.979 | locus YMR078C, strain ctf18, hits give low values 0.986 | locus YMR125W, strain sto1, hits give low values 0.986 | locus YMR129W, hits give low values 0.975 | locus YMR205C, strain PFK2, hits give low values 1 | locus YMR223W, strain ubp8, hits give low values 0.981 | locus YMR231W, strain pep5, hits give low values 0.989 | locus YMR263W, strain SAP30, hits give low values 0.979 | locus YMR307W, strain GAS1, hits give low values 1.06 | locus YNL067W, strain RPL9B, hits give low values 0.967 | locus YNL071W, strain lat1, hits give low values 1 | locus YNL153C, strain GIM3, hits give low values 0.973 | locus YNL183C, strain NPR1, hits give low values 0.956 | locus YNL209W, strain ssb2, hits give low values 1 | locus YNL233W, strain BNI4, hits give low values 0.989 | locus YNL248C, strain rpa49, hits give low values 0.955 | locus YNL250W, strain rad50, hits give low values 0.969 | locus YNL271C, strain bni1, hits give low values 0.994 | locus YNL298W, strain CLA4, hits give low values 0.973 | locus YNL307C, strain MCK1, hits give low values 0.974 | locus YNL322C, strain KRE1 (second series), hits give low values 0.98 | locus YNR049C, strain mso1, hits give low values 0.966 | locus YNR052C, strain pop2, hits give low values 0.976 | locus YOL006C, strain TOP1, hits give low values 1.06 | locus YOL012C, strain htz1 0.635 | locus YOL147C, strain pex11, hits give low values 0.965 | locus YOR001W, strain rrp6, hits give low values 1.03 | locus YOR061W, strain CKA2, hits give low values 0.997 | locus YOR069W, strain VPS5, hits give low values 0.99 | locus YOR070C, strain gyp1, hits give low values 0.993 | locus YOR080W, strain dia2, hits give low values 0.974 | locus YOR083W, strain WHI5, hits give low values 0.974 | locus YOR106W, strain vam3, hits give low values 0.963 | locus YOR136W, strain idh2, hits give low values 0.981 | locus YOR144C, strain elg1, hits give low values 0.982 | locus YOR184W, strain ser1, hits give low values 1.01 | locus YOR231W, strain MKK1, hits give low values 0.988 | locus YOR265W, strain rbl2, hits give low values 0.968 | locus YOR270C, strain vph1, hits give low values 0.999 | locus YOR290C, strain snf2, hits give low values 0.96 | locus YOR316C, strain cot1, hits give low values 0.97 | locus YPL051W, strain arl3, hits give low values 0.977 | locus YPL078C, strain atp4, hits give low values 0.979 | locus YPL106C, strain sse1, hits give low values 0.986 | locus YPL240C, strain hsp82, hits give low values 0.982 | locus YPL241C, strain CIN2, hits give low values 0.994 | locus YPL256C, strain CLN2, hits give low values 0.993 | locus YPR119W, strain clb2, hits give low values 0.995 | locus YPR141C, strain kar3, hits give low values 0.97 | locus YPR163C, strain tif3, hits give low values 0.962 | locus YPR167C, strain met16, hits give low values 0.988 | strain wtn01, hits give low values 0.985

Source: PubChem BioAssay AID1159580 (chemical genetic matrix, 2015)
